HT1080NT lethal: kills 2HG-producing HT-1080-NT fibrosarcoma cells | HT-1080-NT fibrosarcoma viability, CellTiter-Glo ATP luminescence, 48 h | Potency, µM (doses to about 46.1 µM), most hits filed as cytotoxic | 1.6% of 360,000 active | AID 686970;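 further: NT is the 2HG producing partner of a matched IDH1 knockdown line; nearly all actives have a fitted effect of over 55% in size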
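Viability of the 2HG-overproducing fibrosarcoma line after 48 hours of compound exposure at 37 degrees C was determined by luminescence with CellTiter-Glo, and concentration-effect curves were then fitted and categorized.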
KB-3-1 cytotox: KB-3-1 parental cell cytotoxicity. KB-3-1 viability, CellTiter-Glo ATP luminescence, 72 h. Potency, µM (titrated, usually from 46.1 µM), actives largely listed as cytotoxic. 1.4% of 400,000 active. AID 1347075; further: nearly all actives have a fitted effect of over 60% in size
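Screening of KB-3-1 cells (DMEM, 10% FBS, phenol-red free) ran from lowest to highest compound concentration; after 72 h at 37 °C viability was read luminescently and curves fitted.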
HT1080 IDH1KD tx: HT-1080 IDH1 knockdown cell toxicity (counter line); Potency, µM (doses to about 46.1 µM), most hits filed as cytotoxic; HT-1080 IDH1 knockdown viability, ATP luminescence, 48 h; 2% of 360,000 active
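% activity derives from luminescence (CellTiter-Glo), normalised to DMSO and no-cell wells. HT-1080-IDH1KD cells, 750/well, had 48 h compound exposure at 37 °C.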
KB-V1 MDR tox: kills drug-selected multidrug resistant KB-V1 cells; Potency, µM (highest dose often 46.1 µM), usual class: cytotoxic; KB-V1 MDR cells viability, CellTiter-Glo, 72 h; AID 1347076; 3.4% of 400,000 active; further: nearly all actives have a fitted effect of over 60% in size
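Cytotoxicity via CellTiter-Glo luminescence after 72 h compound exposure at 37 degrees C. Cells: drug-selected KB-V1 line, DMEM phenol-red free plus 10% FBS. Compounds tested at multiple concentrations; normalized data fitted to concentration-effect curves.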
IL-1B inflam inh: inflammasome signaling inhibition, IL-1 beta readout | THP-1 LPS/ATP IL-1B secretion, AlphaLISA, 16 h; stronger effect = lower value | activity change, % at 57.5 µM | 4.7% of 360,000 active | AID 743279; in the data active means activity change below about -50%; inconclusive means mostly about -30% to -49%
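Secreted IL-1B measured by AlphaLISA bead assay after 16 h compound exposure of THP-1 cells; compounds (final up to 57.5 uM) added 1 h before LPS (250 ng/mL) and ATP (1.25 mM) stimulation; lower signal means less secretion.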
Hits are given with their value. Sampled rows, rich in hits. Any-hit rate of the full collection: about 8.8%. Unless noted, the call rests on the fitted dose curve; in most records, active means well fitted curve in the direction sought with a large enough effect; inconclusive means small, poorly fitted or top-dose-only effect, or another doubt; inactive means no such curve, though single readings can be large; an effect the other way counts as inactive or inconclusive.

CC(=O)N1c2ccc(S(=O)(=O)N3c4ccccc4CC3C)cc2CC1C (configuration not stated) was read as HT1080NT lethal inactive, KB-3-1 cytotox inactive, HT1080 IDH1KD tx inactive, KB-V1 MDR tox inactive and IL-1B inflam inh inactive.
Screening CC1CCN(C(=O)CN2CC(C)Sc3ccccc32)CC1 (configuration not stated) returned KB-3-1 cytotox inactive and KB-V1 MDR tox inactive.
COc1ccc(NC(=O)CSc2nncs2)cc1S(=O)(=O)N1CCCCC1 was read as HT1080NT lethal inactive, KB-3-1 cytotox inactive, HT1080 IDH1KD tx inactive, KB-V1 MDR tox inactive and IL-1B inflam inh inactive.
`Cc1cc(C)nc(NC2=NCC(=O)N2c2cccc(Cl)c2)n1` gave HT1080NT lethal inactive, KB-3-1 cytotox inactive, HT1080 IDH1KD tx inactive, KB-V1 MDR tox 20.6µM and IL-1B inflam inh inactive.
For CCOCCCN(C(=O)c1snc(C(N)=O)c1N)C(C(=O)NC1CCCC1)c1ccc(O)cc1 (configuration not stated) the results were HT1080NT lethal inactive, KB-3-1 cytotox inactive, HT1080 IDH1KD tx inactive, KB-V1 MDR tox inactive and IL-1B inflam inh inactive.
`NN(Cc1ccccc1)C(=S)Nc1ccc(Cl)c(Cl)c1` gave HT1080NT lethal inactive, KB-3-1 cytotox inactive, HT1080 IDH1KD tx inactive, KB-V1 MDR tox inactive and IL-1B inflam inh -56.
Screening CCC(=NCc1ccc(Cl)c(Cl)c1)c1nc(-c2ccco2)oc1O returned HT1080NT lethal inactive, KB-3-1 cytotox inactive, HT1080 IDH1KD tx inconclusive, KB-V1 MDR tox inactive and IL-1B inflam inh -64.
`Cn1cc(CN2CCC(n3nccc3NC(=O)c3ccccc3Cl)CC2)cn1` gave HT1080NT lethal inactive, KB-3-1 cytotox inactive, HT1080 IDH1KD tx inactive, KB-V1 MDR tox inconclusive and IL-1B inflam inh inactive.
CC(=O)OC1CC[C@@]2(C)C(CCC3C2CC(=O)[C@@]2(C)C3CC3CC(C)=CC(=O)C32)C1 (some centres not stated) was read as HT1080NT lethal inactive, KB-3-1 cytotox inactive, HT1080 IDH1KD tx inactive, KB-V1 MDR tox inactive and IL-1B inflam inh inactive.
Screening CCc1nc(NCCCn2ccnc2)c2oc3ccccc3c2n1 returned HT1080NT lethal inactive, KB-3-1 cytotox inactive, HT1080 IDH1KD tx inactive, KB-V1 MDR tox inconclusive and IL-1B inflam inh inactive.
COc1ccc(-c2cc3nc(C)c(CCC(=O)NCc4ccccc4Cl)c(C)n3n2)c(OC)c1 was read as KB-3-1 cytotox inactive and KB-V1 MDR tox inactive.
`COc1ccc(-c2nc(C#N)c(N3CCCCCC3)o2)cc1` gave HT1080NT lethal inactive, KB-3-1 cytotox inactive, HT1080 IDH1KD tx inactive, KB-V1 MDR tox inconclusive and IL-1B inflam inh -63.
CCc1nc(N)nc(N)c1-c1ccc(NCCN)c([N+](=O)[O-])c1 was read as IL-1B inflam inh inactive.
COc1ccc(CCNC(=O)COc2ccc(N(C)S(=O)(=O)c3ccc(C)cc3)cc2)cc1OC was read as HT1080NT lethal inactive, KB-3-1 cytotox inactive, HT1080 IDH1KD tx inactive, KB-V1 MDR tox inactive and IL-1B inflam inh inconclusive.
Cc1cc(C)cc(-n2c(C)cc(C(=S)N3CCOCC3)c2C)c1 was read as HT1080NT lethal inactive, KB-3-1 cytotox inactive, HT1080 IDH1KD tx inactive, KB-V1 MDR tox inactive and IL-1B inflam inh -54.1.
For Fc1ccc(COc2ccc(Br)cc2CNCC2CCCO2)cc1 (configuration not stated) the results were HT1080NT lethal inconclusive, KB-3-1 cytotox inactive, HT1080 IDH1KD tx inconclusive, KB-V1 MDR tox inactive and IL-1B inflam inh -73.5.
Cc1ccc(C)c(Cn2c(=O)cc(C)c3c(C)nn(-c4cccc(F)c4)c32)c1 was read as KB-3-1 cytotox inactive and KB-V1 MDR tox inactive.
CN(C)c1ccc(-c2csc(C(C)(O)c3ccc(F)c(F)c3)n2)cc1 (configuration not stated) was read as HT1080NT lethal inconclusive, KB-3-1 cytotox inactive, HT1080 IDH1KD tx inconclusive, KB-V1 MDR tox inactive and IL-1B inflam inh inactive.
Screening COCCn1c(SCc2nc3ccccc3c(=O)[nH]2)nc2ccccc2c1=O returned HT1080NT lethal inconclusive, KB-3-1 cytotox inactive, HT1080 IDH1KD tx inconclusive, KB-V1 MDR tox inconclusive and IL-1B inflam inh inactive.
For CC(C)CCNC(=O)C(=O)Nc1ccc2c(c1)N(S(=O)(=O)c1cccs1)CCC2 the results were HT1080NT lethal 3.26µM, KB-3-1 cytotox 5.8µM, HT1080 IDH1KD tx 2.59µM, KB-V1 MDR tox inconclusive and IL-1B inflam inh inactive.
`C=CCNC(=O)NC(=O)COC(=O)CNS(=O)(=O)c1ccc(F)c(F)c1F` gave HT1080NT lethal inactive, KB-3-1 cytotox inactive, HT1080 IDH1KD tx inactive, KB-V1 MDR tox inactive and IL-1B inflam inh inactive.
For CCCn1c(=O)n(C)c(=O)c2c(SCC(=O)Nc3cc(C)on3)nc(C(C)(C)C)nc21 the results were HT1080NT lethal inactive, KB-3-1 cytotox inconclusive, HT1080 IDH1KD tx inactive, KB-V1 MDR tox inactive and IL-1B inflam inh inactive.
`CCc1nnc(NC(=O)C2CCN(c3nccc(C)n3)CC2)s1` gave HT1080NT lethal inactive, KB-3-1 cytotox inactive, HT1080 IDH1KD tx inactive, KB-V1 MDR tox 16.4µM and IL-1B inflam inh inactive.
`CC1(C)O[C@@H]2C[C@H]3[C@@H]4C[C@H](F)C5=CC(=O)C=C[C@]5(C)[C@@]4(F)[C@@H](O)C[C@]3(C)[C@]2(C(=O)CO)O1` gave HT1080NT lethal inactive, KB-3-1 cytotox inactive, HT1080 IDH1KD tx inconclusive, KB-V1 MDR tox inactive and IL-1B inflam inh -54.3.
`CC(C)(C)NC(=O)CSc1nnc(-c2ccccc2)c(-c2ccccc2)n1` gave HT1080NT lethal inactive, KB-3-1 cytotox inactive, HT1080 IDH1KD tx inactive, KB-V1 MDR tox inactive and IL-1B inflam inh -84.
N#Cc1nc(N2CCCC2)nc(N2CCCC2)n1 was read as HT1080NT lethal inactive, KB-3-1 cytotox inconclusive, HT1080 IDH1KD tx inconclusive, KB-V1 MDR tox inactive and IL-1B inflam inh -91.5.
For CCOc1c(OC)ccc2c3c(c(=O)oc12)CCCC3 the results were HT1080NT lethal inactive, KB-3-1 cytotox inactive, HT1080 IDH1KD tx inconclusive, KB-V1 MDR tox 8.2µM and IL-1B inflam inh inactive.
`CC(=Nc1ccc(Br)cc1)c1sc2ccccc2c1O` gave HT1080NT lethal inactive, KB-3-1 cytotox inactive, HT1080 IDH1KD tx inactive, KB-V1 MDR tox inactive and IL-1B inflam inh inactive.
O=C(Nc1cccc(C(F)(F)F)c1)C1CCCN(S(=O)(=O)c2cccc3nonc23)C1 (configuration not stated) was read as KB-3-1 cytotox inactive and KB-V1 MDR tox inactive.

Bioassay records deposited in PubChem by National Center for Advancing Translational Sciences (NCATS).
